# Compound activity deposited in PubChem by National Center for Advancing Translational Sciences (NCATS).
# Only some compounds are listed: those with a hit (about 4% of all), similar ones and a draw of the others.
# D1 antagonist = blocks dopamine activation of the human D1 receptor | HEK293 TREx D1 cells, calcium flux, dopamine EC80; hits give low values | activity change, negative = inhibition, % at 10 µM | actives 3.2% (n = 360,000); in the data active = activity change below about -30%
#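 Antagonism measured as reduced calcium response to an EC80 dopamine addition following 180 s compound pre-read; cells were inducible HEK293 Trex D1 plated overnight at 30 C, read kinetically at 1 cycle/sec.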
# D1 PAM = human D1 dopamine receptor positive modulation. P21728. HEK293 TREx D1 cells, calcium flux, dopamine EC20 potentiation. potentiation, % at 10 µM. actives 0.036% (n = 360,000); in the data active = potentiation above about 30%
# GRP78 ERSR act = inducers of ER stress response in human glioma cells; U87-MG GRP78 promoter luciferase reporter, 16 h; Potency, µM, most hits filed as activators; actives 0.02% (n = 420,000); AID 602332; active = well fitted activation curve with a large enough effect; also: series mostly up to about 76 µM; nearly all actives have a fitted effect of over 35% in size
#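 Stably transfected U87-MG glioma cells carrying a GRP78-based luciferase sensor; 16 h compound incubation. Luminescence end-point read 10 min after Bright-Glo addition at room temperature.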
# D1 agonist = agonists of human D1 dopamine receptor; P21728; HEK293 T-REx D1 cells, calcium flux, agonist mode; activation, % at 2 µM; actives 1% (n = 360,000)
#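 Inducible HEK293 T-REx D1 cells, force-coupled to calcium signalling, were plated at 4000 cells/well with tetracycline and held overnight at 30 C. After no-wash calcium dye loading, compound-evoked calcium rise over 180 s flagged agonists.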
# TRHR PAM = TRH receptor (human) allosteric enhancement | enhancement, % at 2 µM | TRHR cells, fluo-8 calcium fluorescence, EC20 TRH enhancement | P34981 | AID 493056 | actives 0.66% (n = 360,000); in the data active = enhancement above about 30%
# Target sequence (P34981 whole entry, looked up): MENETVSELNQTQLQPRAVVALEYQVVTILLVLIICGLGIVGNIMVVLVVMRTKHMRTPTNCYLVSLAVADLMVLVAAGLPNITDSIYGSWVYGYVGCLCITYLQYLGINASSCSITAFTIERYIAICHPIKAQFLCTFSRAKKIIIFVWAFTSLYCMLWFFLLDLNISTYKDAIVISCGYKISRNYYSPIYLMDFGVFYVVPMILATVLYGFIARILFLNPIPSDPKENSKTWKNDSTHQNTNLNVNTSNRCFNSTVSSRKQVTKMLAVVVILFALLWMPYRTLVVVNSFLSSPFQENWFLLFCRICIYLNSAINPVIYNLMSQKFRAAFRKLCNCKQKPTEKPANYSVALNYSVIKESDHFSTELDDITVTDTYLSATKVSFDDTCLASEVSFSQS
#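 TRHR-expressing cells loaded with fluo-8 calcium dye were read kinetically (ex 480/em 530) during compound addition, then stimulated with an EC20 of TRH (10 nM final). Enhancement of the Gq-mediated intracellular calcium response was scored.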
# TRHR ag = agonists of human TRH receptor; P34981; TRHR cells, calcium flux fluo-8, FDSS agonist mode; activation, % at 2 µM; actives 0.18% (n = 360,000); AID 493084
#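 In this calcium-flux screen, cells bearing human TRHR are dye-loaded with fluo-8, baselined for 10 cycles, then exposed to library compounds; positive kinetic calcium responses during the agonist phase mark hits, with TRH as control.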
# Hits are given with their value; i = inactive; nt = not tested or not shown; ! = not active in a repeat. Rule as the data show it, unless noted: active = activation above about 30%; inactive = the rest.
SMILES,D1 antagonist,D1 PAM,GRP78 ERSR act,D1 agonist,TRHR PAM,TRHR ag
CCCCN(CC)CCNC(=O)CCn1cnc2onc(-c3ccc(F)cc3)c2c1=O,i,i,i,32,i,i
CC(=O)c1c(C)[nH]c(C(=O)N2CCc3ccccc3C2)c1C,i,i,i,i,i,i
Cc1nc(C(=O)Nc2ccccc2)sc1C1(C)CC(c2cccc([N+](=O)[O-])c2)=NO1 (stereo unspecified),-33.5,i,i,i,i,i
Cc1ccc(-c2nc(N)sc2CC(=O)OCC(=O)NCC2CCCO2)cc1 (stereo unspecified),-42,i,i,i,i,i
O=C(Nc1ccc(Cl)cc1)N1CCC(c2ccccc2)C1 (stereo unspecified),-33.1!,i,i,i,i,i
CCc1ccc(NC(=O)CN(c2ccc(OC)cc2)S(=O)(=O)c2c(C)nn(C)c2C)cc1,i,i,i,i,i,i
O=C(COc1ccccc1C(=O)Nc1ccccc1)Nc1ccc(Br)cc1,nt,nt,i,nt,nt,nt
O=c1[nH]c(C2CCCN(S(=O)(=O)c3ccccc3)C2)nc2c1nnn2Cc1ccc(OC(F)(F)F)cc1 (stereo unspecified),i,i,i,i,i,i
O=C(COc1ccccc1C(=O)OCC(=O)Nc1cccc2ccccc12)Nc1ccc(Br)cc1,nt,nt,i,nt,nt,nt
CCCCCOc1ccc(C(=O)CCC(=O)N2CCCC2)cc1,i,i,i,36.2,i,i
COc1ccc(CC(=O)Nc2cc(Cl)ccc2O)cc1,-35,i,i,i,i,i
CCCOc1ccc(/C=C/C(=O)Nc2ccc([N+](=O)[O-])cc2)cc1,-43,i,i,i,i,i
O=C(NCCC1=CCCCC1)c1cccc(S(=O)(=O)N2CCCCC2)c1,-38.7,i,i,i,i,i
Cc1nn2cc(-c3ccccc3)nc2[nH]c1=O,i,i,i,i,i,i
Cc1ccc(S(=O)(=O)N2[C@@H](c3ccccc3F)C(C(=O)O)=CC[C@H]2c2ccc(Cl)c(Cl)c2)cc1,i,i,i,58.4,i,i
O=S(=O)(c1ccccc1Cl)N1CCN(c2nc(-c3ccccc3)nc3ccccc23)CC1,nt,nt,i,nt,nt,nt
ClC1(Cl)CC1CSc1nc2ccccc2[nH]1 (stereo unspecified),-34.3,i,i,i,i,i
Cc1cc(-c2ccnc(-n3ncc(C(=O)NCC4COCCO4)c3C3CC3)n2)c(C)s1 (stereo unspecified),nt,nt,i,nt,nt,nt
Cc1nn(C)c(C(=O)NNC(=S)NCc2ccccc2)c1Cl,-32.1,i,i,i,39.1,i
CCOc1ccc(N=C2NC(=O)S/C2=C\c2ccc(N(C)C)cc2)cc1,i,i,i,81.5,i,i
Cc1ccc(C)c(C(=O)CCC(=O)NNC(=O)c2cccs2)c1,nt,nt,i,nt,nt,nt
COc1ccccc1NC(=O)c1ccc(NC(=O)COC(=O)C2CC2C)cc1 (stereo unspecified),-43,i,i,i,i,i
CN1CCN(c2ccc(Cl)cc2NC(=O)CN2C(=O)NC(C)(c3ccccc3)C2=O)CC1 (stereo unspecified),i,i,i,i,i,i
COc1ccc(-c2csc(NC(=O)c3ccccc3NS(=O)(=O)c3ccc(C)cc3)n2)cc1,-39.5,i,i,i,i,i
O=C(NC(=S)Nc1ccc(F)c([N+](=O)[O-])c1)c1ccccc1F,i,i,i,i,i,i
CN(C)CCNc1nc2sc3c(c2c(=O)n1CCc1ccccc1)CCCCC3,-35,i,i,106,i,i
COc1ccccc1NS(=O)(=O)c1cc([N+](=O)[O-])ccc1N/N=C/c1c(C)[nH]c2ccccc12,i,i,i,62.3,i,i
COc1ccc(C)cc1N(C(=O)c1ccccc1F)c1nc2ccccc2s1,i,i,i,i,i,i
Brc1ccc(-c2csc(N3CCCCC3)n2)cc1,i,i,nt,i,i,i
O=C1OCCC1Sc1nnnn1-c1ccccc1 (stereo unspecified),i,i,i,i,i,i
